# Data: the supplement of paper PMC3334620
# In all, about 33,000 sequences were measured (“E-score (-0.5 to 0.5)”: median about -0.036, highest 2% from about 0.37 on). This is one part of a sample in which the highest values are shown more often than they occur.
# Molecular target: T1, Yer064c (UniProt P40041)
# T1 sequence: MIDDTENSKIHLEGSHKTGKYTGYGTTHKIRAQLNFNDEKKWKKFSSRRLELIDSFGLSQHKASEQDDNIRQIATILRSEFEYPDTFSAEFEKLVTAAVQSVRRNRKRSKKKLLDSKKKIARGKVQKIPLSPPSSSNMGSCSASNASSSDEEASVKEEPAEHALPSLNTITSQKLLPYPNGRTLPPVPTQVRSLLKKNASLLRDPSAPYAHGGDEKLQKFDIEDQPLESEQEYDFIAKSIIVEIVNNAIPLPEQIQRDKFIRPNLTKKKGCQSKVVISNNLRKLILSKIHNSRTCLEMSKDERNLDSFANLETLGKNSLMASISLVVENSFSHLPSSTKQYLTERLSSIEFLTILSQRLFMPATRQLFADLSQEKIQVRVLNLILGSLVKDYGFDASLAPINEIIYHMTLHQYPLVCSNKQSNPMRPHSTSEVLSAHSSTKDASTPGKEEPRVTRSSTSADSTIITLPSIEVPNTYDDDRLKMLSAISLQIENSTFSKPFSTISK
# Assay: PBM E-score (8-mer binding enrichment) (E-score (-0.5 to 0.5)); higher = stronger / more preferred TF binding
# Details: protein concentration: 200 nM; construct: GST-full length
# Method in brief: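 PURExpress in vitro transcription/translation supplied GST-tagged yeast transcription factors, either full-length or DNA-binding domain. Applied at about 100-200 nM to universal all-10-mer Agilent arrays double-stranded by primer extension, the bound protein was detected with fluorescent anti-GST. E-scores, modified Wilcoxon-Mann-Whitney statistics, were given by the Universal PBM Analysis Suite to ungapped eight-base words pooled with their reverse complements after masliner normalisation.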
row,Sequence,PBM E-score
1,TGATTAAA,0.418
2,CTCAACCA,0.152
3,CCTTCTAG,-0.244
4,CAATTCCA,-0.297
5,GACTCATA,0.477
6,GACTCCCA,0.381
7,GACTAGCA,0.374
8,CCGGGTGA,0.176
9,GCCTGCGA,-0.22
10,CGTCATTA,-0.0609
11,GCGAATCC,-0.066
12,CAGGTTGA,0.0225
13,ACGAGTTG,-0.0661
14,CAGGCATG,-0.133
15,GGGTCAGA,0.00219
16,TCAATCAA,0.281
17,CTGAATCA,0.455
18,GGCAGTAA,0.0188
19,TCGAGCCA,-0.00283
20,GGACTGAA,0.109
21,ATCAGTCA,0.434
22,GCGTAGAA,-0.12
23,AAGTCGCA,0.257
24,AGCCTAGC,-0.166
25,CGGTACAG,-0.12

row,Sequence,PBM E-score
1,GTGTTGGA,-0.127
2,ATTCTCTG,0.0149
3,AGATTCCA,0.0276
4,CGAGGGAA,-0.0997
5,GGAAGTCC,0.0559
6,AAGTCTTA,0.213
7,GACTAGGA,0.376
8,CTACTTTC,0.0258
9,ACGACTTG,0.17
10,GGGGTGGA,-0.205
11,ACCAACGA,-0.0117
12,CGTTATCC,-0.11
13,ATTCGTCG,0.0523
14,ACAGTCAT,0.453
15,AGGAGTGA,0.105
16,CTTTAGTA,0.14
17,CTAAGTAA,0.204
18,ACACACTG,0.0265
19,AATCAGTC,0.368
20,ATAGGATG,0.0522
21,CATCATAC,0.215
22,GTTGATTA,0.381
23,GTGACGGA,-0.0635
24,AACGTATT,-0.12
25,AGAAGACG,-0.0622

row,Sequence,PBM E-score
1,GCACTCAC,0.0283
2,AGTCTTCA,0.408
3,CCATTGAC,0.0546
4,GCTCATAA,0.136
5,ACGGAGTA,-0.0195
6,CGGTTTAG,-0.1
7,ATTGGTCA,0.0959
8,CGACACTA,-0.0389
9,GAGTCGGA,0.395
10,ACCCCTTA,-0.00226
11,CCAGTCAG,0.248
12,TAGTCGAA,0.243
13,AATGAGCA,-0.0702
14,AATCATGA,0.43
15,ATAGCTGC,0.00331
16,AGTCGCAC,0.353
17,TATCACCA,-0.0277
18,GACTCAGA,0.458
19,AGCCATTC,0.0873
20,AAAGAGTC,0.437
21,ACGATAAC,-0.0162
22,GACTGGGC,0.0848
23,ACCGAGTA,-0.0874
24,ACAGCCTC,-0.308
25,TGGACTAA,0.348

row,Sequence,PBM E-score
1,AACTCGTA,-0.019
2,TCGTCAGA,-0.15
3,GGCAGCAA,-0.355
4,TGATTCAA,0.466
5,GGTTTACA,-0.0888
6,CTGAGTGC,-0.0835
7,TACTATGA,0.318
8,GCGACTAA,0.442
9,ACTATCTC,0.212
10,AGTGAGTC,0.474
11,AGGAGTAA,0.177
12,GGAAGTCA,0.426
13,AGACTAAC,0.413
14,AGTCTTCC,0.432
15,ATGATTAA,0.472
16,AATGACCA,0.0838
17,ACGGATGG,0.0552
18,AGGAGTCC,0.297
19,GGATTACA,0.0898
20,CGCGAGTC,0.405
21,CTGCATCA,-0.0294
22,ATGCCGAG,-0.0321
23,CCAAGCTC,-0.22
24,CTGGGGAC,-0.0825
25,ATATAGTA,0.128

row,Sequence,PBM E-score
1,AATCACGA,0.347
2,GATCATGC,0.134
3,CAATCAGA,0.208
4,AACTATGC,-0.153
5,ACTCAGGC,0.331
6,ACTTAACG,0.0504
7,ATTGACCA,-0.0765
8,CGTCAGTA,0.0514
9,GCTGACAA,0.00774
10,AGTCATAT,0.484
11,AAACACAC,0.0803
12,GTAGCATA,-0.262
13,AGTCAGCA,0.455
14,ACCGAGTC,0.377
15,CTTAATCC,0.114
16,ATATGCAG,0.196
17,AGACTAGA,0.276
18,GGTCATTA,-0.0121
19,GCCAATAC,-0.222
20,AAATCAAG,0.0497
21,AACGAGTA,0.171
22,ATTCTTCC,-0.102
23,ATGAATCC,0.253
24,ATGAGTGC,0.226
25,CGGTGGGC,-0.341

row,Sequence,PBM E-score
1,GAACAGCA,-0.175
2,AGTCGTCC,0.364
3,ATTAGTAC,0.205
4,AACTAACC,0.0831
5,CACCTACG,0.0159
6,CATCATAA,0.0722
7,AGGATTCA,0.24
8,CATTAGTA,0.257
9,ACCTGCGG,-0.208
10,GTCGTACA,0.19
11,GCGTCGCA,0.0193
12,AAGACTCG,0.373
13,CTTTAGCA,-0.154
14,CACTAGTC,0.274
15,GAGTCGTA,0.453
16,AAGACCAG,-0.0791
17,GGACTCTA,0.193
18,ATTGGACA,-0.0986
19,CATCACGA,0.132
20,CTTACGTA,0.131
21,AGAAGACT,0.368
22,AACTATGA,0.237
23,CGCTGCTA,-0.211
24,ACACGTGC,-0.0356
25,ACTCAACG,0.288

row,Sequence,PBM E-score
1,CAGTCAAC,0.36
2,ATGGGCGA,0.0478
3,GTTAATTA,0.0895
4,CGTTAGTC,0.45
5,AATCATAA,0.418
6,CTACTAAA,0.00127
7,ATGAGTTC,0.327
8,CAAATCTC,0.0434
9,AGGTAACG,-0.0878
10,AAGTACTC,0.282
11,AGTCGTGA,0.375
12,ACCTGACC,-0.13
13,CCGGAGGC,-0.154
14,CACTCCGC,-0.0571
15,ATCAGTCC,0.0464
16,ACAATGCT,-0.0617
17,CGAGAGAC,0.0137
18,CACAGTCG,0.203
19,GAGGACAC,-0.221
20,AAAGTCCC,-0.235
21,TGTCAACA,-0.18
22,AAAGTCAC,0.411
